# Measured values reported in publication PMC11006913.
# Positions count from the first letter of the chain named.
# Columns and labels:
# Test in all cases: PBM; 200 nM protein, PBS
# Settings in all cases: dsDNA, one strand shown
# VENTX [1] = target: T1, VENTX (Homo sapiens, UniProt O95231 78-163, R121Q)
# T1 sequence: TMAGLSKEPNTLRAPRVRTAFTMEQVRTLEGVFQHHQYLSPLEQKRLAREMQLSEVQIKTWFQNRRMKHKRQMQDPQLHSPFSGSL
# ALX4 = ALX4 (Homo sapiens, UniProt Q9H161 200-286)
# PRRX1 [2] = target: PRRX1 (Homo sapiens, UniProt P54821 80-166, F113S)
# VENTX [3] = target: T2, VENTX (Homo sapiens, UniProt O95231 78-163, Y115F)
# T2 sequence: T1 sequence with Y38F, Q44R
# HOXA2 = HOXA2 (Homo sapiens, UniProt O43364 129-215, R185T)
# PAX4 = target: T3, PAX4 (Homo sapiens, UniProt O43316 9-242, R200Q)
# T3 sequence: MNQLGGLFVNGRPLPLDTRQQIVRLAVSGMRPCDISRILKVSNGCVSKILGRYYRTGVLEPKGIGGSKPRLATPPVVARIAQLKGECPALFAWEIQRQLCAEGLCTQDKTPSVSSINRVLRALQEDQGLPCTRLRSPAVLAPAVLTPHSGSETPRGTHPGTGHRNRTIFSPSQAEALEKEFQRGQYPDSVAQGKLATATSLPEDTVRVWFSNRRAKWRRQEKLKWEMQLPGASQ
# MSX2 [4] = target: MSX2 (Homo sapiens, UniProt P35548 130-214)
# MSX2 [5] = target: MSX2 (Homo sapiens, UniProt P35548 130-214, F161Y)
# VAX1 [6] = target: VAX1 (Homo sapiens, UniProt Q5SQQ9 86-172, T142I)
# PRRX1 [7] = target: PRRX1 (Homo sapiens, UniProt P54821 80-166)
# VAX1 [8] = target: VAX1 (Homo sapiens, UniProt Q5SQQ9 86-172, K157R)
# HOXB4 = HOXB4 (Homo sapiens, UniProt P17483 148-234, V174I)
# HOXA7 [9] = target: HOXA7 (Homo sapiens, UniProt P31268 116-202)
# HOXA7 [10] = target: HOXA7 (Homo sapiens, UniProt P31268 116-202, W177C)
# HOXA4 [11] = target: HOXA4 (Homo sapiens, UniProt Q00056 201-287, W262F)
# HOXB6 = HOXB6 (Homo sapiens, UniProt P17509 132-218, K202E)
# HOXA4 [12] = target: HOXA4 (Homo sapiens, UniProt Q00056 201-287, R217L)
# HOXA4 [13] = target: HOXA4 (Homo sapiens, UniProt Q00056 201-287, W262R)
# HOXA4 [14] = target: HOXA4 (Homo sapiens, UniProt Q00056 201-287)
# Sequence of HOXA4 (Homo sapiens, UniProt Q00056 201-287) (Q00056 201-287): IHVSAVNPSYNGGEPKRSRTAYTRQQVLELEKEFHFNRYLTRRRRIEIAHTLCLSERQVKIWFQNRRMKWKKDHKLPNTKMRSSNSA
# Sequence of VAX1 (Homo sapiens, UniProt Q5SQQ9 86-172, T142I) (Q5SQQ9 86-172 T142I): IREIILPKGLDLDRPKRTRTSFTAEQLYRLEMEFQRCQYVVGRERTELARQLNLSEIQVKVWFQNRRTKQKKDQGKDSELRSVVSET
# Sequence of HOXA2 (O43364 129-215 R185T): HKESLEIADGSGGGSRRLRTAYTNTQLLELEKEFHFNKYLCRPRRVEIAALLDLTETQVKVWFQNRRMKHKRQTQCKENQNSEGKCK
# Sequence of MSX2 (Homo sapiens, UniProt P35548 130-214, F161Y) (P35548 130-214 F161Y): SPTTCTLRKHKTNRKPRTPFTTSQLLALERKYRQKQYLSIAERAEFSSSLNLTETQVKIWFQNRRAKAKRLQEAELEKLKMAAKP
# Sequence of PRRX1 (Homo sapiens, UniProt P54821 80-166, F113S) (P54821 80-166 F113S): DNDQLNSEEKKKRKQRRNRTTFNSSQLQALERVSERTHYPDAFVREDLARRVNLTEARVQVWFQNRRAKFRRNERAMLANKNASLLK
# Sequence of ALX4 (Q9H161 200-286): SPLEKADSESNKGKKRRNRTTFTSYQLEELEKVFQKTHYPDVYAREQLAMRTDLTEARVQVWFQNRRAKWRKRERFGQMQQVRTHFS
# Sequence of MSX2 (Homo sapiens, UniProt P35548 130-214) (P35548 130-214): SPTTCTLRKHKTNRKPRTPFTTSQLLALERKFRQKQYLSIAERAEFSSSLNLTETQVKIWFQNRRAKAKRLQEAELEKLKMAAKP
# Sequence of PRRX1 (Homo sapiens, UniProt P54821 80-166) (P54821 80-166): as the sequence (P54821 80-166 F113S) above, with S34F counted along it
# Sequence of VAX1 (Homo sapiens, UniProt Q5SQQ9 86-172, K157R) (Q5SQQ9 86-172 K157R): as the sequence (Q5SQQ9 86-172 T142I) above, with I57T, K72R counted along it
# Sequence of HOXA4 (Homo sapiens, UniProt Q00056 201-287, W262F) (Q00056 201-287 W262F): as the sequence (Q00056 201-287) above, with W62F counted along it
# Sequence of HOXA7 (Homo sapiens, UniProt P31268 116-202) (P31268 116-202): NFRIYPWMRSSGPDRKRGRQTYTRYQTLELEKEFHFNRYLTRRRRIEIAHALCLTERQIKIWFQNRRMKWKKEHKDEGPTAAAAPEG
# Sequence of HOXA4 (Homo sapiens, UniProt Q00056 201-287, R217L) (Q00056 201-287 R217L): as the sequence (Q00056 201-287) above, with R17L counted along it
# Sequence of HOXA7 (Homo sapiens, UniProt P31268 116-202, W177C) (P31268 116-202 W177C): as the sequence (P31268 116-202) above, with W62C counted along it
# Sequence of HOXB6 (P17509 132-218 K202E): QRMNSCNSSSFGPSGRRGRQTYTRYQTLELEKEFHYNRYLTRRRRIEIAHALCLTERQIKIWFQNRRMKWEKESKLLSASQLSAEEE
# Sequence of HOXA4 (Homo sapiens, UniProt Q00056 201-287, W262R) (Q00056 201-287 W262R): as the sequence (Q00056 201-287) above, with W62R counted along it
# Sequence of HOXB4 (P17483 148-234 V174I): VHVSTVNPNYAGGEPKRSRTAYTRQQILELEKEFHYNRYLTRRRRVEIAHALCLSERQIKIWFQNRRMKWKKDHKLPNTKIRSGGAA
sequence,measurement,setting,value
GCCAATTA,binding signal,VENTX [1],"11.8 upbm affinity estimate (log intensity, higher = more binding, comparable within an allelic series)"
same,binding signal,ALX4,"14 upbm affinity estimate (log intensity, higher = more binding, comparable within an allelic series)"
same,binding signal,PRRX1 [2],"11.2 upbm affinity estimate (log intensity, higher = more binding, comparable within an allelic series)"
same,binding signal,VENTX [3],"11.5 upbm affinity estimate (log intensity, higher = more binding, comparable within an allelic series)"
same,binding signal,HOXA2,"12.6 upbm affinity estimate (log intensity, higher = more binding, comparable within an allelic series)"
same,binding signal,PAX4,"11.9 upbm affinity estimate (log intensity, higher = more binding, comparable within an allelic series)"
same,binding signal,MSX2 [4],"14 upbm affinity estimate (log intensity, higher = more binding, comparable within an allelic series)"
same,binding signal,MSX2 [5],"13.6 upbm affinity estimate (log intensity, higher = more binding, comparable within an allelic series)"
same,binding signal,VAX1 [6],"12.4 upbm affinity estimate (log intensity, higher = more binding, comparable within an allelic series)"
same,binding signal,PRRX1 [7],"13.3 upbm affinity estimate (log intensity, higher = more binding, comparable within an allelic series)"
same,binding signal,VAX1 [8],"12.6 upbm affinity estimate (log intensity, higher = more binding, comparable within an allelic series)"
TAATTGAA,binding signal,ALX4,"13.9 upbm affinity estimate (log intensity, higher = more binding, comparable within an allelic series)"
same,binding signal,PRRX1 [2],"11.2 upbm affinity estimate (log intensity, higher = more binding, comparable within an allelic series)"
same,binding signal,HOXA2,"12.5 upbm affinity estimate (log intensity, higher = more binding, comparable within an allelic series)"
same,binding signal,HOXB4,"13.6 upbm affinity estimate (log intensity, higher = more binding, comparable within an allelic series)"
same,binding signal,MSX2 [4],"13.6 upbm affinity estimate (log intensity, higher = more binding, comparable within an allelic series)"
same,binding signal,MSX2 [5],"13.2 upbm affinity estimate (log intensity, higher = more binding, comparable within an allelic series)"
same,binding signal,PRRX1 [7],"13.3 upbm affinity estimate (log intensity, higher = more binding, comparable within an allelic series)"
ATTAATGC,binding signal,HOXA7 [9],"11 upbm affinity estimate (log intensity, higher = more binding, comparable within an allelic series)"
same,binding signal,PAX4,"11.7 upbm affinity estimate (log intensity, higher = more binding, comparable within an allelic series)"
same,binding signal,HOXA7 [10],"8.84 upbm affinity estimate (log intensity, higher = more binding, comparable within an allelic series)"
AATTAAGC,binding signal,ALX4,"13.7 upbm affinity estimate (log intensity, higher = more binding, comparable within an allelic series)"
same,binding signal,PRRX1 [2],"11 upbm affinity estimate (log intensity, higher = more binding, comparable within an allelic series)"
same,binding signal,VENTX [3],"11.5 upbm affinity estimate (log intensity, higher = more binding, comparable within an allelic series)"
same,binding signal,HOXA2,"12.5 upbm affinity estimate (log intensity, higher = more binding, comparable within an allelic series)"
same,binding signal,PAX4,"12 upbm affinity estimate (log intensity, higher = more binding, comparable within an allelic series)"
same,binding signal,MSX2 [5],"12.9 upbm affinity estimate (log intensity, higher = more binding, comparable within an allelic series)"
same,binding signal,VAX1 [6],"12.3 upbm affinity estimate (log intensity, higher = more binding, comparable within an allelic series)"
same,binding signal,HOXA4 [11],"11.5 upbm affinity estimate (log intensity, higher = more binding, comparable within an allelic series)"
same,binding signal,PRRX1 [7],"13.3 upbm affinity estimate (log intensity, higher = more binding, comparable within an allelic series)"
CAATTATA,binding signal,HOXA7 [9],"11.4 upbm affinity estimate (log intensity, higher = more binding, comparable within an allelic series)"
same,binding signal,ALX4,"13.8 upbm affinity estimate (log intensity, higher = more binding, comparable within an allelic series)"
same,binding signal,PRRX1 [2],"11.5 upbm affinity estimate (log intensity, higher = more binding, comparable within an allelic series)"
same,binding signal,HOXB6,"10 upbm affinity estimate (log intensity, higher = more binding, comparable within an allelic series)"
same,binding signal,HOXA4 [12],"12 upbm affinity estimate (log intensity, higher = more binding, comparable within an allelic series)"
same,binding signal,MSX2 [4],"14 upbm affinity estimate (log intensity, higher = more binding, comparable within an allelic series)"
same,binding signal,MSX2 [5],"13.7 upbm affinity estimate (log intensity, higher = more binding, comparable within an allelic series)"
same,binding signal,HOXA7 [10],"8.95 upbm affinity estimate (log intensity, higher = more binding, comparable within an allelic series)"
same,binding signal,PRRX1 [7],"13.4 upbm affinity estimate (log intensity, higher = more binding, comparable within an allelic series)"
CCGAGCGG,binding signal,HOXA4 [13],"9.72 upbm affinity estimate (log intensity, higher = more binding, comparable within an allelic series)"
same,binding signal,HOXA4 [12],"9.78 upbm affinity estimate (log intensity, higher = more binding, comparable within an allelic series)"
same,binding signal,HOXA4 [14],"9.77 upbm affinity estimate (log intensity, higher = more binding, comparable within an allelic series)"
same,binding signal,HOXA4 [11],"9.89 upbm affinity estimate (log intensity, higher = more binding, comparable within an allelic series)"
ACAATTAG,binding signal,VENTX [1],"11.8 upbm affinity estimate (log intensity, higher = more binding, comparable within an allelic series)"
same,binding signal,VENTX [3],"11.6 upbm affinity estimate (log intensity, higher = more binding, comparable within an allelic series)"
same,binding signal,MSX2 [4],"13.7 upbm affinity estimate (log intensity, higher = more binding, comparable within an allelic series)"
same,binding signal,MSX2 [5],"13.3 upbm affinity estimate (log intensity, higher = more binding, comparable within an allelic series)"
ATAATTGG,binding signal,ALX4,"14 upbm affinity estimate (log intensity, higher = more binding, comparable within an allelic series)"
same,binding signal,PRRX1 [2],"11.5 upbm affinity estimate (log intensity, higher = more binding, comparable within an allelic series)"
same,binding signal,PAX4,"11.9 upbm affinity estimate (log intensity, higher = more binding, comparable within an allelic series)"
same,binding signal,MSX2 [4],"14.1 upbm affinity estimate (log intensity, higher = more binding, comparable within an allelic series)"
same,binding signal,MSX2 [5],"13.7 upbm affinity estimate (log intensity, higher = more binding, comparable within an allelic series)"
same,binding signal,PRRX1 [7],"13.4 upbm affinity estimate (log intensity, higher = more binding, comparable within an allelic series)"
AATTATAA,binding signal,ALX4,"13.7 upbm affinity estimate (log intensity, higher = more binding, comparable within an allelic series)"
same,binding signal,PRRX1 [2],"11.4 upbm affinity estimate (log intensity, higher = more binding, comparable within an allelic series)"
same,binding signal,MSX2 [4],"13.4 upbm affinity estimate (log intensity, higher = more binding, comparable within an allelic series)"
same,binding signal,MSX2 [5],"13 upbm affinity estimate (log intensity, higher = more binding, comparable within an allelic series)"
same,binding signal,PRRX1 [7],"13.3 upbm affinity estimate (log intensity, higher = more binding, comparable within an allelic series)"
AATTAGCC,binding signal,ALX4,"13.8 upbm affinity estimate (log intensity, higher = more binding, comparable within an allelic series)"
same,binding signal,PRRX1 [2],"10.7 upbm affinity estimate (log intensity, higher = more binding, comparable within an allelic series)"
same,binding signal,PAX4,"11.7 upbm affinity estimate (log intensity, higher = more binding, comparable within an allelic series)"
same,binding signal,MSX2 [4],"13.3 upbm affinity estimate (log intensity, higher = more binding, comparable within an allelic series)"
same,binding signal,MSX2 [5],"12.9 upbm affinity estimate (log intensity, higher = more binding, comparable within an allelic series)"
same,binding signal,VAX1 [6],"12.1 upbm affinity estimate (log intensity, higher = more binding, comparable within an allelic series)"
same,binding signal,PRRX1 [7],"13.2 upbm affinity estimate (log intensity, higher = more binding, comparable within an allelic series)"
same,binding signal,VAX1 [8],"12.1 upbm affinity estimate (log intensity, higher = more binding, comparable within an allelic series)"
